Compound activity (PubChem)
GALK inhibitor: blocks human galactokinase activity; Potency, µM (highest dose often 57.5 µM), usual class: inhibitors; Purified GALK, Kinase-Glo residual ATP luminescence; actives 0.007% (n = 270,000); P51570
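GALK at 5 nM final was combined with compound, 35 uM ATP and 100 uM galactose in HEPES pH8.0 with MgCl2 and DTT. The reaction ran one hour at room temperature before luminescent ATP detection.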
PI4K2A block: inhibitors of human PI4K2A | Q9BTU6 | purified PI4K2A, ADP-Glo luminescence, 1 h; hits give low values | activity change, negative = inhibition, % at 76.9 µM | actives 0.13% (n = 420,000) | AID 1346378; in the data active = activity change below about -50%; inconclusive = mostly about -30% to -49%
Target sequence (Q9BTU6 whole entry, looked up): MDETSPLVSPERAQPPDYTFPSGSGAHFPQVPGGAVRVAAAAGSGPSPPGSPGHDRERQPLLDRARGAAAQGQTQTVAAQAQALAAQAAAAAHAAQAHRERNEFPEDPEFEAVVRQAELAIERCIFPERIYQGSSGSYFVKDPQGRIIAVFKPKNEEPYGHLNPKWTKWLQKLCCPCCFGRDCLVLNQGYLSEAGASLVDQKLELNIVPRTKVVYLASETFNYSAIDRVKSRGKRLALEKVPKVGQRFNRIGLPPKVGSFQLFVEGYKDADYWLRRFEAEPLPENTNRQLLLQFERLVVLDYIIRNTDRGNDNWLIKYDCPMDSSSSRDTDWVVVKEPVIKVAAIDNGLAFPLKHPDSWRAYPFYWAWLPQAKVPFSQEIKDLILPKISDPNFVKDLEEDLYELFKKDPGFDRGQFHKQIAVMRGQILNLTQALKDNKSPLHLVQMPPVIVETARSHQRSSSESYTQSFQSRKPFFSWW
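ADP-Glo luminescence measured ADP generated by PI4K2A enzyme (4 ug/mL before mixing) with 1.2 mM PI substrate (pre-mix) and 300 microM ATP (pre-mix). Tris pH7.5 buffer with MgCl2, Triton X-100; 1 h reaction at ambient temperature.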
HTT ATP protect: Huntington cell model cytoprotection by ATP luminescence. PC12 HTT-Q103 induced, cytoprotection, ATP luminescence, 40 h. Potency, µM (highest dose often 56.4 µM), most hits filed as activators. actives 0.14% (n = 230,000); also: nearly all actives have a fitted effect of over 45% in size
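Cells were plated at 1500 per well in phenol red-free DMEM with 5% equine and 5% calf serum. Tebufenozide (100 nM final) and compounds were added, then ATPlite reagent, and luminescence was read.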
HTT aggregate: mutant huntingtin aggregation inhibition | actives 1.1% (n = 220,000) | Potency, µM (top dose mostly 46.1 µM), actives largely listed as inhibitors | PC12 HttQ103-GFP aggregates, Acumen cytometry, 40 h; also: nearly all actives have a fitted effect of over 60% in size
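Read-out: GFP aggregate count by laser scanning cytometer (488 nm excitation, 500-530 nm emission, 1–25 µm objects >6 SD above background). Cells: PC12, inducible HTTex1-Q103-GFP, 100 nM tebufenozide; compounds titrated.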
Numbers stand for hits; i = inactive; ? = inconclusive; nt = no result shown; ! = not confirmed by another sample; [ ] = dose if it differs, or a comment. The full list was thinned out, with hits kept by preference. Unless noted, calls follow the shape of the dose curve; as a rule, active = well fitted curve in the direction sought with a large enough effect; inconclusive = small, poorly fitted or top-dose-only effect, or another doubt; inactive = no such curve, though single readings can be large; an effect the other way counts as inactive or inconclusive.

SMILES	GALK inhibitor	PI4K2A block	HTT ATP protect	HTT aggregate
CCOCC(O)CNc1ccccc1 (stereo unspecified)	i	i	i[10 µM]	i
CCN(CC)c1ccc(C(=O)N/N=C/c2ccccc2OC(F)F)cc1	i	i	i[10 µM]	10µM
COc1ccccc1-c1nnc(SCC(=O)NCc2c(C)c(Cl)cc(C(C)C)c2O)o1	i	i	i	12.6µM
CCCn1c(CN2CCN(c3cccc(Cl)c3)CC2)nc2c1c(=O)n(C)c(=O)n2C	i	i	i	5.62µM
COc1ccc(CCNc2ncnc3sccc23)cc1OC	i	i	i[10 µM]	1µM
O=C(Nc1ccc2c(c1)OCCO2)c1ccc(Br)c(S(=O)(=O)N2CCOCC2)c1	i	i	i[10 µM]	i
COc1cc2ccccc2cc1C(=O)Nc1ccc(Cc2ccncc2)cc1	i	i	i	10µM
Oc1c(C(Nc2ccccn2)c2cccnc2)cc(Cl)c2cccnc12 (stereo unspecified)	i	i	i[10 µM]	7.08µM
N=c1ccn(Cc2ccc(Cl)cc2)cc1	i	i	i[0.074 µM]	6.31µM
O=C(CSCc1ccc(C(=O)O)cc1)Nc1ccccc1	i	i	?	i[9.22 µM]
CC(C)(C)c1ccc(Cn2nnc3c(=O)[nH]c(C4CCCN(C(=O)Cc5cccs5)C4)nc32)cc1 (stereo unspecified)	i	i	i[10 µM]	i
Cc1ccc(N(NC(=O)C(O)(c2ccccc2)c2ccccc2)C(=O)CCl)cc1	i	i	i[10 µM]	5.01µM
Cc1ccc(S(=O)(=O)Nc2cccc3cccnc23)cc1	i	i	i	12.6µM
O=C(c1cc(-c2cccs2)nc2ccccc12)N1CCN(S(=O)(=O)c2ccccc2)CC1	i	i	i	i
CCOC(=O)c1ccc(-n2c(C)ccc2C)cc1	i	i	i[0.074 µM]	?
CCS(=O)(=O)Nc1ccccc1C(N)=O	i	i	i[10 µM]	i
C[C@H]([C@H](C)N1CC(=O)NC(=O)C1)N1CC(=O)NC(=O)C1	nt	nt	i	nt
COc1ccc(-c2nc3cnc(N4CCNCC4)nc3n(Cc3cccs3)c2=O)cc1	nt	nt	i	nt
Cc1cccc(-c2nnc3sc(-c4ccccc4C)nn23)c1	i	i	i[0.074 µM]	11.2µM
O=C(Cn1c(-c2cncs2)nc2ccccc21)N1CCCCC1	nt	i	nt	nt
COc1ccc(OCC(=O)NNc2c3ccccc3nc3ccccc23)cc1	i	i	i[10 µM]	11µM
C#CCCOC(=O)N1C2=NC(C(=O)OC)=C(C(=O)OC)[C@@H]3N(CC#CC)c4ccccc4[C@]23C[C@H]1C(=O)OC	nt	nt	i[10 µM]	nt
CCCCCCCCCCCCCC[N+](C)(C)C	nt	i	i	16µM
CC(C)C[C@@H]1COc2cc(F)ccc2S(=O)(=O)N1C	nt	i	nt	nt
O=C(Nc1ccc(OCC(F)(F)C(F)F)c(C(F)(F)F)c1)c1ccccc1	nt	i	nt	nt
SMILES	GALK inhibitor	PI4K2A block	HTT ATP protect	HTT aggregate
O=C(O[C@@H]1Cc2c(O)cc(O)cc2O[C@@H]1c1cc(O)c(O)c(O)c1)c1cc(O)c(O)c(O)c1	10µM	nt	nt	nt
O=C(Nc1ccccc1C(F)(F)F)OCCN1C(=O)CCC12CCC(c1ccccc1)CC2 (stereo unspecified)	nt	i	nt	nt
Cc1cccc(NS(=O)(=O)c2ccc(C3CCCCC3)cc2)c1	i	i	i	11µM
O=C(CN1CCN(c2nc(-c3ccccc3)cs2)CC1)Nc1ccc(Cl)cc1	nt	i	nt	nt
O=C(Nc1nnc(-c2ccc3c(c2)CCCC3)o1)c1ccccc1	i	i	i[10 µM]	?
N#CCC(=O)Nc1ccc(C(=O)NNC(=S)NC2CCCCC2)cc1	nt	i	nt	nt
CCC(C)NC(=S)N1CCN(Cc2ccccc2)CC1 (stereo unspecified)	i	i	nt	0.562µM
CCC(=O)C1=C(O)C(c2cccc(Oc3ccccc3)c2)CCC1=O (stereo unspecified)	i	i	i	10µM
Cc1ccccc1-n1nnnc1Sc1nnnn1-c1ccccc1	i	i	i	14µM
CC[C@@H]1OC(=O)[C@@H](C)[C@H](O[C@@H]2C[C@@](C)(OC)[C@@H](O)[C@H](C)O2)[C@H](C)[C@H](O[C@@H]2O[C@@H](C)C[C@@H](N(C)C)[C@H]2O)[C@@](C)(O)C[C@H](C)C(=O)[C@@H](C)[C@H](O)[C@@]1(C)O	nt	nt	i	nt
COc1ccccc1C(=O)NCC(=O)N/N=C/c1cc(Br)ccc1OC(=O)/C=C\c1ccco1	i	i	nt	i
O=C1c2cccc3c(O)ccc(c23)C(=O)N1Cc1ccccc1	i	i	i	10µM
O=C(CNC(=O)c1ccccc1Br)N/N=C/c1cc(Br)ccc1O	i	i	i	3.5µM
COc1ccc(OC)c(-c2nc3c(C)n[nH]c(=O)c3[nH]2)c1	i	i	i[10 µM]	12.6µM
O=C(NCCc1ccccc1)C1CCN(S(=O)(=O)c2ccc(-n3cnnn3)cc2)CC1	i	i	i	2.82µM
CC(=O)c1cccc(NS(=O)(=O)c2ccc(N/C=C/C(=O)c3ccc(F)cc3)cc2)c1	i	i	i[10 µM]	i
CCOc1ccc(N2C(=O)Nc3ccccc3C2(O)C(=O)NCc2ccc(F)cc2)cc1 (stereo unspecified)	i	i	i	i
O=C(c1cc(-c2cccs2)nc2ccccc12)N1CCN(S(=O)(=O)c2cccc(F)c2)CC1	i	i	i	0.631µM
CC(O)C#C[Si](C)(C)c1ccccc1 (stereo unspecified)	nt	nt	i	nt
Cc1nc(NC(=O)c2ccco2)sc1C(=O)O	i	-67	nt	nt
CC(=O)Nc1cccc(NC(=O)Cc2cccs2)c1	i	i	nt	nt
c1ccc(CNc2ncnc3c2cnn3Cc2ccccc2)cc1	i	i	i[10 µM]	22µM
Cc1cc(NO)c(C(C)C)cc1N=O	nt	i	i[10 µM]	3.16µM
CC(C)(C)c1ccc(Cn2nnc3c(=O)[nH]c(C4CCN(C(=O)Cc5cccs5)CC4)nc32)cc1	i	i	i	13µM
O=c1c2cn[nH]c2nc(SCc2ccccc2F)n1-c1ccc(Br)cc1	nt	i	nt	13µM
SMILES	GALK inhibitor	PI4K2A block	HTT ATP protect	HTT aggregate
C#CC[N+](C)(C)CCCCCCCC	i	i	i[10 µM]	8.9µM
O=C(Cn1c(=O)c2cccn2c2cccnc21)NCCCN1CCN(c2ccc(Cl)cc2)CC1	nt	i	nt	nt
CCCCC1(COC(=O)CCC(=O)O)C(=O)N(c2ccccc2)N(c2ccccc2)C1=O	nt	i	i	i
CC(C)(C)OC(=O)NCCCCC1=CC2=CC(=O)C(C)(OC(=O)CCc3ccccc3)C(=O)C2=CO1 (stereo unspecified)	nt	nt	i	nt
CCOC(=O)c1ccc(N2C(=O)C=CC2=O)cc1	i	i	i	22µM
O=C(Nc1nc2ccccc2[nH]1)c1ccc(F)cc1	i	i	i[0.074 µM]	i
CN(C)CCOc1nc(-c2ccccc2)nc2c1oc1ccccc12	i	i	i	22µM
Cc1occc1C(=O)N1CCN(c2ccccc2)CC1	nt	i	nt	i
COc1ccc(F)cc1CSc1nnnn1-c1ccc(O)cc1	i	i	nt	nt
O=C(CP(=O)(c1ccccc1)c1ccccc1)N/N=C/c1cc(Br)cc(Br)c1O	i	i	?	11µM
Cc1c(Cl)cccc1NC(=S)NNc1ncc(C(F)(F)F)cc1Cl	i	i	i	13µM
